# Rows were chosen to be rich in hits. Some 12% of all compounds tested hit in one or more screens of this group.
# G9a inh – blocks human histone lysine methyltransferase G9a | Q96KQ7 | G9a H3K9 monomethylation, AlphaScreen, 2 h | Potency, µM (highest dose often 102 µM), for inactives: at the top dose activity, negative = inhibition, actives largely listed as inhibitors | actives 8.8% (n = 350,000) | AID 504332; also: % is scaled to controls: 0 for no effect and ±100 for the full control effect; nearly all actives have a fitted effect of over 75% in size
#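 Readings reflect AlphaScreen signal from monomethyl-H3K9 antibody detection. HMT at 20 nM; substrate b-H3K9 500 nM; cofactor SAM 20 uM; 2 h RT reaction; compounds tested as titrations in qHTS with 15 min preincubation.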
# BAZ2B inh – BAZ2B (human) inhibition; AID 504333; Q9UIF8; AlphaScreen BAZ2B-H3K14Ac peptide displacement; Potency, µM (titrated, usually from 114 µM), without a hit: top-dose activity change, negative = inhibition, most hits filed as inhibitors; actives 4.4% (n = 360,000); also: % is scaled to controls: 0 for no effect and ±100 for the full control effect; nearly all actives have a fitted effect of over 60% in size
#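 Protein-peptide AlphaScreen: BAZ2B 50 nM, b-H3K14Ac 50 nM, 1x PBS pH 7.4 + 0.01% Tween-20. Preincubation 30 min RT; cpd 30 min RT (top 110 uM); beads 20 min RT, light-protected.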
# Sfp inh – Sfp phosphopantetheinyl transferase inhibition. Q9F4F7. Potency, µM, without a hit: largest response in the series, negative = inhibition, hits mostly inhibitors. actives 3.5% (n = 310,000). Biochemical Sfp PPTase activity, qHTS;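 also: the enzyme is Sfp with the accession as filed and its product quenches rhodamine fluorescence; 0% = enzyme reaction without inhibitor and -100% = no enzyme wells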
#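 Fluorescence-quenching assay: 15 nM Sfp-PPTase preincubated 15 min at room temperature with compound, then 5 uM rhodamine-CoA and 12.5 uM BHQ-2-labelled YbbR peptide added. Fluorescence (ex 525/em 598 nm) read at start and after 30 min; difference gives rate.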
# HP1b chromo inh – HP1-beta chromodomain-methylated histone interaction inhibition; AlphaScreen HP1-beta / biotin-H3K9me3 peptide binding; Potency, µM (titrated, usually from 114 µM), without a hit: at the highest dose activity change, negative = inhibition, usual class: inhibitors; actives 0.56% (n = 390,000); P83916; also: nearly all actives have a fitted effect of over 70% in size
#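 HP1-beta protein (50 nM final) preincubated 30 min at room temperature with biotinylated H3(1-18)K9me3 peptide (50 nM) in PBS pH 7.4, 0.01% Tween-20, then compound added for 30 min. AlphaScreen streptavidin donor/nickel chelate acceptor beads (10 ug/mL final), 30 min dark, luminescence read.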
# PLK1 PBD inh – PLK1 (human) polo-box domain binding inhibition; AID 720504; Potency, µM, for the others: max response, negative = inhibition, actives largely listed as inhibitors; P53350; actives 2.8% (n = 360,000); Plk1 PBD binding of FITC phosphopeptide, fluorescence polarization; also: series mostly up to about 57 µM; % is scaled to controls: 0 for no effect and ±100 for the full control effect; nearly all actives have a fitted effect of over 65% in size
# JMJD2A Tudor – inhibitors of human JMJD2A Tudor domain. actives 4.4% (n = 390,000). Potency, µM (highest dose often 114 µM), inactives show at the top dose activity change, negative = inhibition, most hits filed as inhibitors. AlphaScreen JMJD2A-Tudor / H3K4me3 peptide binding. AID 504339; also: % is scaled to controls: 0 for no effect and ±100 for the full control effect; nearly all actives have a fitted effect of over 50% in size
# Target sequence (O75164 whole entry, looked up, the tested form may be a part): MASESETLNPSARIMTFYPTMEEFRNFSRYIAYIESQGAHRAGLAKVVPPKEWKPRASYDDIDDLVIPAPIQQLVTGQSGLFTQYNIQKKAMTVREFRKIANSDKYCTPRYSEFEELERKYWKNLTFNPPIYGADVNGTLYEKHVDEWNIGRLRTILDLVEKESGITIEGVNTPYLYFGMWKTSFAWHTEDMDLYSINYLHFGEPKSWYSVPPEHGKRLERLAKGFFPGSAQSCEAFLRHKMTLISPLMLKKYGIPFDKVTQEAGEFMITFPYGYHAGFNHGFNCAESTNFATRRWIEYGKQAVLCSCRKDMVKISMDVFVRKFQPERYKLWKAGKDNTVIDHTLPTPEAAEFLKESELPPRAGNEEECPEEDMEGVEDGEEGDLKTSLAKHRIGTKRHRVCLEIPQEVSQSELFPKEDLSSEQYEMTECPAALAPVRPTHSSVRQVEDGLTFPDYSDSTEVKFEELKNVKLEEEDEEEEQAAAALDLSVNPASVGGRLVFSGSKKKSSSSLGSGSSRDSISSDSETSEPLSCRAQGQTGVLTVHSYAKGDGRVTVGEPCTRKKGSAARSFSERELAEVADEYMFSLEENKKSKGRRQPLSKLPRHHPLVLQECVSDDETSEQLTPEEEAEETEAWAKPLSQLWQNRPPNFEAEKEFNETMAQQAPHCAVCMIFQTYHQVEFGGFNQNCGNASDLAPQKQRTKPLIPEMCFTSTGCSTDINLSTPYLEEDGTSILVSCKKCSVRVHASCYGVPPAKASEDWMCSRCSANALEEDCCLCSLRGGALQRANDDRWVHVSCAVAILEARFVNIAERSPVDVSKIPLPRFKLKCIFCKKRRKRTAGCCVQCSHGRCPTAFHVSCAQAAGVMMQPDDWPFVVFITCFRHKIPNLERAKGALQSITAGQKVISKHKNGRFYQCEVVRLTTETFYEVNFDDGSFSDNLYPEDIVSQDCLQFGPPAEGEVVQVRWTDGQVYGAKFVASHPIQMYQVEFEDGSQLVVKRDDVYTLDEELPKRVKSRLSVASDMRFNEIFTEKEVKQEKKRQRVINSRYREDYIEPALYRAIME
# The depositor's hits bear a star; u = inconclusive; x = no result shown; [ ] = another dose, or the depositor's remark. Calls follow the shape of the dose curve; as a rule, active = well fitted curve in the direction sought with a large enough effect; inconclusive = small, poorly fitted or top-dose-only effect, or another doubt; inactive = no such curve, though single readings can be large; an effect the other way counts as inactive or inconclusive. Potency is read from the fitted curve at half-maximal effect.
SMILES,G9a inh,BAZ2B inh,Sfp inh,HP1b chromo inh,PLK1 PBD inh,JMJD2A Tudor
O=[N+]([O-])c1ccc(O)c(-c2ccnc3cc(-c4ccccc4)nn23)c1,-4%[59 µM],-33%,x,27%,x,-16%
Cc1cccc(C)c1NC(=O)CCS(=O)(=O)c1ccc(Br)cc1,7%,0%,13%,23%,-5%,-9%
Cc1ccc(N2CCN(C(=O)c3cnn(-c4ccc(F)cc4F)c3C3CCN(C(=O)OC(C)(C)C)CC3)CC2)c(C)c1,-6%[59 µM],17%[57.1 µM],x,8%,x,-32%
CC(C)(C)OC(=O)[C@H](CCCCN)NC(=O)c1nc[nH]c1C(=O)N[C@@H](CCCCN)C(=O)OC(C)(C)C,x,x,x,46%,u,50µM*
CCCCN(CC)CCCNC(=O)CS(=O)(=O)Cc1nc(-c2ccc(C)cc2)oc1C,0%[59 µM],-16%,x,24%,x,-12%
COC(=O)c1ccc(NC(=O)CN2CCOCC2)cc1,8%[59 µM],21%,13%,11%,-2%,-15%
Cc1cccc(NC(=O)c2ccc(Cl)c(S(=O)(=O)N3CCCCC3)c2)n1,-4%,10%,x,31%,-3%,-14%
O=C1Cc2ccccc2C(=O)N1Cc1ccccc1,50µM*,-33%,17%,33%,u,-6%[11.4 µM]
O=C1NC(c2cccc(Br)c2)=N/C1=C\c1ccco1,u,u,u,10%,-10%,u
CCOc1ccc(N2CC(NC(=O)c3cc4ccccc4o3)CC2=O)cc1 (stereo not given),2%[59 µM],-10%,x,53%,x,-10%
CC(=O)N1CCN(c2ccccc2NC(=O)COc2cc(C)cc(C)c2)CC1,-5%[59 µM],-3%,15%,5%,u,50µM*
COc1ccc(C2=CC(c3c(C)nn(-c4ccccc4)c3Cl)n3nnnc3N2)cc1OC (stereo not given),45µM*,-25%,-2%,4%,2%,u
COc1ccc(C2=NN(C(=O)COc3ncnc4ccccc34)C(c3ccco3)C2)cc1 (stereo not given),u,-26%,-17%,18%,-5%,-21%
COc1cc(NC(=O)C2(C)CCN2C(=O)C(C)C)cc(OC)c1OC (stereo not given),x,x,x,x,3%,x
CN1CCN(CC(=O)c2cc(C(C)(C)C)c(O)c(C(C)(C)C)c2)CC1,32µM*,-31%,5%,42%,-25%,u
CC(C)(C)C1CCc2c(sc(NC(=O)CCC(=O)O)c2C(=O)Nc2ccccc2C(F)(F)F)C1 (stereo not given),u,50µM*,x,-17%,x,56µM*
O=C(Cc1ccc(NC(=O)C2CCN(C(=O)C3CC3)CC2)cc1)Nc1cccc(C(=O)N2CCCC2)c1,x,x,x,20%,-3%,-17%
CC(=O)c1cccc(NS(=O)(=O)c2ccc(N/C=C\C(=O)c3ccc(F)cc3)cc2)c1,u,-29%[57.1 µM],2%,-2%,-5%,-25%
COc1cccc(C(=O)OCC(=O)Nc2sc3c(c2C(N)=O)CCC3)c1O,u,50µM*,x,-2%,u,u
CCn1c(COc2ccc(C(C)C)cc2)nnc1SCC(=O)Nc1nccs1,10µM*,-18%,19%,24%,-9%,-9%
Cc1nnc(NC(=O)c2c(-c3ccccc3)noc2C)s1,-13%[0.0925 µM],-33%,3%,34%,-6%,0%
CN(C)c1ccc(/C=N/N=C/c2ccccc2O)cc1,u,-10%,2%,31%,2%,3%
C=CCn1c(C)cc(C(=O)CN2C(=O)NC3(CCCc4ccccc43)C2=O)c1C (stereo not given),45µM*,u,-6%,u,-7%,u
Cc1ccc(C)c(N2CC(C(=O)OCC(=O)Nc3cc(C)on3)CC2=O)c1 (stereo not given),5%,-17%,9%,39%,1%,-4%
CCCCn1c(SCC(=O)NCc2ccco2)nc2c(sc3ccccc32)c1=O,-14%,15%,u,14%,-5%,-23%
SMILES,G9a inh,BAZ2B inh,Sfp inh,HP1b chromo inh,PLK1 PBD inh,JMJD2A Tudor
CCOC(=O)c1nc[nH]c1C,u,2%,21%,27%,-2%,4%
CCOC(=O)C1CCCN(C2CC(=O)N(c3cccc(C(F)(F)F)c3)C2=O)C1 (stereo not given),u,-31%,50µM*,46%,-8%,56µM*
O=S(=O)(c1ccc(-c2csc(=Nc3ccc(F)cc3)n2CCCCCCO)cc1)N1CCCC1,13µM*,u,x,u,x,40µM*
Cc1ccc(C(=O)N(Cc2ccco2)Cc2ccco2)cc1,u,u,x,13%,x,-29%
COc1cccc(CNC(=O)Cn2ncn3nc(-c4cccs4)cc3c2=O)c1,u,-26%,x,15%,x,-17%
O=C(O)CN1C(=O)/C(=C/C=C/c2ccccc2)SC1=S,u,u,-43%,-12%,u,-35%
Cc1ccc(Cl)c(Nc2ccccc2C(=O)O)c1Cl,3%[59 µM],5%,-10%,15%,-27%,-19%
COc1ccc(OC)c(C2C(C(=O)c3ccco3)=C(O)C(=O)N2Cc2cccnc2)c1 (stereo not given),u,u,2%,36%,0%,-21%
Cn1cc(C[C@H](C(=O)O)N2C(=O)c3ccc(C(=O)O)cc3C2=O)c2ccccc21,-1%[12.7 µM],-37%,u,x,x,-24%
Cc1ccc2nc(C(=O)O)c(C(=O)O)nc2c1,35µM*,u,-5%,-13%,-8%,40µM*
COc1ccc(-c2c3c(=O)n(C)c(=O)n(C)c3c3n2-c2ccccc2NC3c2ccc(O)cc2O)cc1 (stereo not given),7%[59 µM],8%,x,36%,x,5%
COc1ccc(NC(=O)CN(C)CC(=O)Nc2sc3c(c2C(N)=O)CCC3)cc1,50µM*,-4%,x,7%,u,-30%
CC1C(=O)C(=O)C=CN1C (stereo not given),u,x,45µM*,x,x,x
CC(C)CC(c1nnnn1CCc1ccccc1)N1CCN(C(=O)c2ccco2)CC1 (stereo not given),13%,3%,-6%,-18%,-26%,1%[11.4 µM]
Cc1ccc(NNC(=O)c2c(C)noc2C)cc1Cl,7.1µM*,-11%,-10%,68%,-10%,-10%
O=C(N/N=C/c1cc(Br)ccc1O)C(c1ccncc1)N1CCOCC1 (stereo not given),14%,50µM*,2%,16%,-8%,79µM*
Cc1cc(Cl)c(C(=O)Nc2cccc(C(F)(F)F)c2)c(C)n1,45µM*,u,u,10%,-10%,u
CN1C(=O)C(CC(=O)NC2CCCCC2)SC1=Nc1ccccc1 (stereo not given),17%[59 µM],25%,u,20%,30µM*,u
Cc1cccc(/C=N/n2c(-c3ccccn3)n[nH]c2=S)c1,1.4µM*,11µM*,u,x,x,x
COc1ccc(/C=N/c2oc(C)c(C)c2C#N)c(OC)c1,50µM*,-8%,-5%,32%,2%,12%
Cc1cccc(Cn2c(=O)n(CCCC(=O)NCc3ccccc3Cl)c(=O)c3ccccc32)c1,-31%[59 µM],-1%,x,20%,x,-10%
Nc1cc(N2CCCCC2)nc(N)[n+]1OS(=O)(=O)[O-],27%[59 µM],x,-3%,x,x,x
N#Cc1c2n(c(=S)n(-c3ccccc3[N+](=O)[O-])c1=O)CCCCC2,40µM*,x,u,-7%,-24%,u

# Screens from PubChem BioAssay.
